{"source": "ChEMBL document CHEMBL1201862", "about": "“PubChem BioAssay data set” (2004)", "note": "In all, about 400,000 compounds went through this assay and about 2,100 (0.53%) were called active. Inconclusive results (about 14%) are left out. This is one part of a sample in which actives are shown more often than they occur. No rule for the calls is given here.", "data": [{"target": "Ataxin-2 (Homo sapiens) (UniProt Q99700)", "sequence (Q99700 whole entry)": "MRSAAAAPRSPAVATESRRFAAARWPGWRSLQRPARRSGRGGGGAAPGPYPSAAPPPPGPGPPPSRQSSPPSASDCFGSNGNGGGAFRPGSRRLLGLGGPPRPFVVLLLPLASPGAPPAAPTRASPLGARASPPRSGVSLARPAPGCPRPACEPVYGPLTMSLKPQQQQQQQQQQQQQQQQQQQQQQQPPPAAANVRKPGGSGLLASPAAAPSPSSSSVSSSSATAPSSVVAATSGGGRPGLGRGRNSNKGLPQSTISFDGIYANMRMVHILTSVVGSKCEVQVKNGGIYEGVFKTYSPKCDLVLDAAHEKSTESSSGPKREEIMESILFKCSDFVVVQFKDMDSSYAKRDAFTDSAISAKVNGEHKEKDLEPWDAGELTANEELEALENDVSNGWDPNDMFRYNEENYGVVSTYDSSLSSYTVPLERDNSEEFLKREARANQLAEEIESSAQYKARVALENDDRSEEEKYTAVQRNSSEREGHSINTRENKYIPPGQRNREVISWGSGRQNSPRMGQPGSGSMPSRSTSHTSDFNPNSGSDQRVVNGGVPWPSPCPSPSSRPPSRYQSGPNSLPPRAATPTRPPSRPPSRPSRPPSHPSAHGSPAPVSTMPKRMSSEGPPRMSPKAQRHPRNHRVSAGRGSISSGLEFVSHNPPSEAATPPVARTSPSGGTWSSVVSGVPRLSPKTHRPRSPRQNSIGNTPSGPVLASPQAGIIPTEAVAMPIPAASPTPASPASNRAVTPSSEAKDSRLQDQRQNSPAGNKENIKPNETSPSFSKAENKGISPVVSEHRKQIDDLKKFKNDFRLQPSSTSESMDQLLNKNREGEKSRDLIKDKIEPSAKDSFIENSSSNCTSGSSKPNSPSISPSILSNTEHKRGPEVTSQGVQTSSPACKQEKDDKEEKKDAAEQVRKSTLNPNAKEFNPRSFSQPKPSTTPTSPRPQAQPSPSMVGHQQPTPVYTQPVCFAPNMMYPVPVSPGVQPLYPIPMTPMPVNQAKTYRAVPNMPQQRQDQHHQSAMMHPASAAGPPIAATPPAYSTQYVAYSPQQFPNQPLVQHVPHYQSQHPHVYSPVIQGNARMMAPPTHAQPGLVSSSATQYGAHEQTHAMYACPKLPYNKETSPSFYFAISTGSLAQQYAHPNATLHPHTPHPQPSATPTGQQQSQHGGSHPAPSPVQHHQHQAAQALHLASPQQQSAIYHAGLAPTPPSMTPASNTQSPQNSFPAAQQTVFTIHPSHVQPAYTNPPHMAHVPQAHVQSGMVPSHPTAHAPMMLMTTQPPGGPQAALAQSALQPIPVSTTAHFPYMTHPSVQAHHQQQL", "experiment": "qHTS for Inhibitors of ATXN expression.", "type": "functional", "values": [{"smiles": "O=C1[C@H]2C(c3ccccc3)=NN(c3ccccc3)[C@H]2C(=O)N1c1ccccc1", "Potency": "inactive"}, {"smiles": "C/C(=N\\Nc1ncc(Cl)cc1Cl)c1ccccn1", "Potency": "inactive"}, {"smiles": "C[C@H]1CCC[C@]2(C)C[C@H]3OC(=O)C(CN4CCCCCC4)[C@H]3C=C12", "note": "(stereo not given in full)", "Potency": "39.8 µM (active)"}, {"smiles": "COCCCNc1nc2ccccc2nc1NS(=O)(=O)c1cc(Cl)ccc1Cl", "Potency": "inactive"}, {"smiles": "Cc1ccc(C(=O)N/N=C/c2ccc(-c3ccc(Br)cc3[N+](=O)[O-])o2)o1", "Potency": "inactive"}, {"smiles": "O=C(c1cnc(Cl)c(Cl)c1)N1CCN(S(=O)(=O)c2ccc3ccccc3c2)CC1", "Potency": "31.6 µM (active)"}, {"smiles": "CCn1cc([N+](=O)[O-])c(C(=O)N2N=C(c3ccc(Cl)c(Cl)c3)CC2c2ccccc2O)n1", "note": "(stereo not given)", "Potency": "39.8 µM (active)"}, {"smiles": "CCCSc1ccc(-c2nn(-c3ccccc3)cc2/C=C(/C#N)C(=O)NCCCOC)cc1", "Potency": "inactive"}, {"smiles": "CC(=O)c1cnc(SCc2ccc(Cl)cc2)nc1C", "Potency": "inactive"}, {"smiles": "COCCN=C(NS(=O)(=O)c1cccs1)c1ccccc1Cl", "Potency": "inactive"}, {"smiles": "Cc1ccc(/C=C2\\CCC3=C2OC(N)=C(C#N)C3c2ccc(C)cc2)cc1", "note": "(stereo not given)", "Potency": "inactive"}, {"smiles": "Nc1cc(-c2ccccc2)nn1Cc1ccccc1", "Potency": "inactive"}, {"smiles": "CCOc1ccc(C(=O)COC(=O)Cn2[nH]c(=O)c3ccccc3c2=O)cc1", "Potency": "inactive"}, {"smiles": "CC(C)CC(N)c1csc(NC(=O)Nc2ccccc2Cc2ccccc2)n1", "note": "(stereo not given)", "Potency": "22.4 µM (active)"}, {"smiles": "COc1cccc(Cn2c(=O)c3ccccc3n3nc(C)cc23)c1", "Potency": "inactive"}, {"smiles": "COC1=C(OC)C(=O)C(Sc2ccc3ccccc3c2)=CC1=O", "Potency": "33.6 µM (active)"}, {"smiles": "CCC(C)n1c(=N)c(C(=O)NC2CCCCC2)cc2c(=O)n3cc(C)ccc3nc21", "note": "(stereo not given)", "Potency": "inactive"}, {"smiles": "COc1cc2ccc(=O)oc2cc1O", "Potency": "inactive"}, {"smiles": "COc1ccc(-c2cc(=O)oc3c4c(ccc23)OCN(Cc2cccc(OC)c2)C4)cc1", "Potency": "inactive"}, {"smiles": "Cc1nc(NC(=O)/C=C/c2ccccc2)sc1C(=O)Nc1ccc(Cl)cc1", "Potency": "39.8 µM (active)"}, {"smiles": "O=c1c(O)c(-c2cccs2)oc2ccc(Cl)cc12", "Potency": "inactive"}, {"smiles": "CCOC(=O)CNc1c(-c2ccc(F)cc2)nc2cnccn12", "Potency": "inactive"}, {"smiles": "COc1ccc(OC)c(NC(=O)C(C)Oc2ccc(Br)cc2)c1", "note": "(stereo not given)", "Potency": "inactive"}, {"smiles": "CC(C)(C)c1ccc(C(=O)Nc2cccc3c(=O)[nH][nH]c(=O)c23)cc1", "Potency": "inactive"}, {"smiles": "Cc1ccc(NC(=O)NN2CCOCC2)cc1", "Potency": "inactive"}, {"smiles": "COc1ccc2c(Sc3ccccc3)c(C(=O)N3CCC(C)CC3)[nH]c2c1", "Potency": "39.8 µM (active)"}, {"smiles": "CN(C)Cc1c(O)ccc2c3c(c(=O)oc12)CCCCC3", "Potency": "inactive"}, {"smiles": "Cc1sc(NC(=O)c2ccco2)nc1-c1ccc2c(c1)CC(C)N2C(=O)C1CC1", "note": "(stereo not given)", "Potency": "28.2 µM (active)"}, {"smiles": "CC(C)[C@H](NC(=O)OC(C)(C)C)c1nnc(S(=O)(=O)Cc2c(F)cccc2Cl)o1", "Potency": "22.4 µM (active)"}, {"smiles": "COc1ccccc1N(CC(=O)NC1CCCC1)C(=O)CCC(=O)Nc1ccccn1", "Potency": "inactive"}, {"smiles": "Cc1ccc2nc3c(cc(C#N)c(=O)n3-c3nccs3)c(=O)n2c1", "Potency": "inactive"}, {"smiles": "FC(F)(F)c1cc(-c2cccs2)nc2cc(-c3cccs3)nn12", "Potency": "inactive"}, {"smiles": "CCOc1cccc2cc(-c3csc(NC(=O)CCC(=O)NCCN4CCCCC4C)n3)c(=O)oc12", "note": "(stereo not given)", "Potency": "inactive"}, {"smiles": "Cc1ccc(/C=N/NC(=O)c2cc3c(s2)CCCC3)o1", "Potency": "inactive"}, {"smiles": "COc1ccc(NC(=O)CSc2nc(C)cs2)c(OC)c1", "Potency": "inactive"}, {"smiles": "COc1cc(OC)c2c(C)cc(=O)oc2c1C(CCN1CCOCC1)c1ccc2c(c1)OCO2", "note": "(stereo not given)", "Potency": "20 µM (active)"}, {"smiles": "CCOc1ccc(-c2nc(O)c3c(-c4cccs4)csc3n2)cc1", "Potency": "inactive"}, {"smiles": "CC1CCc2nc(/C(C#N)=C/c3cccnc3)sc2C1", "note": "(stereo not given)", "Potency": "inactive"}, {"smiles": "Oc1ccc(/C=C/c2ccnc3ccccc23)cc1", "Potency": "inactive"}, {"smiles": "COc1cc2oc3cc(C#Cc4ccc(N)cc4)ccc3c(=O)c2cc1OC", "Potency": "inactive"}, {"smiles": "CCOc1ccc2nc(NCCCNS(=O)(=O)c3ccc(F)cc3)c(C#N)cc2c1", "Potency": "inactive"}, {"smiles": "O=C(/C=C/Sc1ccccc1)c1ccccc1", "Potency": "15.8 µM (active)"}, {"smiles": "Cc1c(CC(=O)N2CCN(C(=O)C3COc4ccccc4O3)CC2)c(=O)oc2cc(O)cc(O)c12", "note": "(stereo not given)", "Potency": "inactive"}, {"smiles": "O=C(NCCNc1ccc([N+](=O)[O-])cc1)c1cccc(Br)c1", "Potency": "inactive"}, {"smiles": "COc1ccc(NC(=O)CC2Sc3ncnn3C2=O)cc1", "note": "(stereo not given)", "Potency": "39.8 µM (active)"}, {"smiles": "COc1cccc(-c2ccc3c(N)c(C(=O)c4ccc(Cl)cc4)sc3n2)c1", "Potency": "inactive"}, {"smiles": "CN(C)c1cccc(C(=O)OCc2cc(=O)oc3cc(O)ccc23)c1", "Potency": "inactive"}, {"smiles": "Cc1ccc2c(c1)c(=O)c1ccccc1n2CCCC(=O)Nc1ccc(C)c(F)c1", "Potency": "inactive"}, {"smiles": "COC(=O)Cc1c(C)c2c(O)cc(C)cc2oc1=O", "Potency": "inactive"}, {"smiles": "C=CCC[C@H](Cc1ccc(F)cc1)C(=O)OC[C@@H](NC(=O)[C@@H](CC=C)CC(=O)N[C@@H](CO)Cc1ccccc1)C(C)(C)C", "Potency": "39.8 µM (active)"}, {"smiles": "COc1ccc(CCC(C)NCCc2ccc(Cl)cc2Cl)cc1", "note": "(stereo not given)", "Potency": "39.8 µM (active)"}, {"smiles": "O=S(=O)(O)c1cccc2cccc(Nc3ccccc3)c12", "Potency": "inactive"}, {"smiles": "C#CCn1/c(=N/C(=O)CSC(C)=O)sc2cc(F)ccc21", "Potency": "6.7 µM (active)"}, {"smiles": "CCOc1ccc(CNC(=O)Nc2ccccc2)cc1", "Potency": "inactive"}, {"smiles": "N#Cc1ccc(/C=C\\c2[nH]ccc3c4ccccc4nc2-3)cc1", "Potency": "inactive"}, {"smiles": "CCN(CC)c1ccc2cc(C(=O)Nc3ccccn3)c(=O)oc2c1", "Potency": "inactive"}, {"smiles": "COCC(=O)N(CCN(C)C)Cc1cc2cc3c(cc2nc1Cl)OCO3", "Potency": "inactive"}, {"smiles": "O=c1c(O)c(-c2ccccc2)oc2ccccc12", "Potency": "inactive"}, {"smiles": "CCN(CC)CCNC(=O)c1ccc(NC(=O)c2cn(-c3ccccc3)nc2-c2cccs2)cc1", "Potency": "39.8 µM (active)"}, {"smiles": "CCc1cc2c(COC(=O)CCNS(=O)(=O)c3cccc(C(F)(F)F)c3)cc(=O)oc2cc1O", "Potency": "inactive"}, {"smiles": "O=c1oc2ccccc2cc1-c1nc2c(s1)CCCC2", "Potency": "inactive"}, {"smiles": "O=C1C=C(c2c(O)ccc3ccccc23)c2ccccc2C1=O", "Potency": "35.5 µM (active)"}, {"smiles": "Cc1cc(Sc2nc(NC(C)(C)C)nc(N3CCOCC3)n2)nc(Cl)n1", "Potency": "inactive"}, {"smiles": "Cc1ccc(C)c(NC(=O)c2cc3ccccc3o2)c1", "Potency": "inactive"}, {"smiles": "CCOC(=O)Cc1csc(NC(=O)CN2CCN(c3ccccc3)CC2)n1", "Potency": "inactive"}, {"smiles": "CC(=O)c1sc2nc(-c3ccc(C)cc3)c3c(c2c1N)CCCC3", "Potency": "inactive"}, {"smiles": "CN(C)c1ccc(NC2=C(Cl)C(=O)c3ccccc3C2=O)cc1", "Potency": "25.1 µM (active)"}, {"smiles": "CCN(CC)CCCNc1oc(/C=C/c2ccccc2)nc1C#N", "Potency": "inactive"}, {"smiles": "CN(C)Cc1csc(NC(=O)Nc2ccccc2Oc2ccccc2)n1", "Potency": "25.1 µM (active)"}, {"smiles": "O=C(NCCCCCCCN1CCCCCCC1)C(C1CCCCC1)C1CCCCC1", "Potency": "21.2 µM (active)"}]}]}
